The record followed here is PubChem BioAssay AID1851 (National Center for Advancing Translational Sciences (NCATS), 2009).

Among all 16,000 compounds or so, about 4,000 (25%) were called active. Inconclusive results (about 26%) are left out. The list is a sample of the results. A number with no mark means an inactive call. The call rests on the fitted dose curve; in most records, active means well fitted curve in the direction sought with a large enough effect; inconclusive means small, poorly fitted or top-dose-only effect, or effect the other way; inactive means no such curve, though single readings can be large or run the other way.
On the % scale 0 is the no-effect control and ±100 the full control effect.

Chain of Cytochrome P450 2C9 (Homo sapiens) (P11712 whole entry, looked up): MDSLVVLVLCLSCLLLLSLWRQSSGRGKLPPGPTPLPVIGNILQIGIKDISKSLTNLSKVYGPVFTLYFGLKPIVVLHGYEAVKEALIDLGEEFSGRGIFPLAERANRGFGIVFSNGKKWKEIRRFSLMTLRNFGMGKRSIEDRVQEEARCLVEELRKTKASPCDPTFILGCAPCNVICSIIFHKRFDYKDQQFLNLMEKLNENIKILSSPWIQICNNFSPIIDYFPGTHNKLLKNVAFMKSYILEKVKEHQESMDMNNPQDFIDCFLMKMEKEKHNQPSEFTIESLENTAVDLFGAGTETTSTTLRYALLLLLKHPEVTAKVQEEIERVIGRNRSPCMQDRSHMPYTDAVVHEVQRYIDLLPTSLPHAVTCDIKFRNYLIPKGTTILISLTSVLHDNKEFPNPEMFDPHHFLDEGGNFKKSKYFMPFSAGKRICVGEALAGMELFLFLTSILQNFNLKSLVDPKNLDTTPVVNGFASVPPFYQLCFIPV

The test addresses Cytochrome P450 2C9 (Homo sapiens) (UniProt P11712). Nature of the test: Cytochrome panel assay with activity outcomes. Particulars: recombinant CYP, pro-luciferin dealkylation, luminescence, p450-cyp2c9; series mostly up to 57.1 µM; activity, negative = inhibition: at the top concentration.
As to `O=C(O)C[C@H]1OCC=C2C[N@@+]3([O-])CC[C@]45c6ccccc6N[C@@H]4[C@@H]1[C@H]2C[C@H]53`, the activity, negative = inhibition was 5.86% [at 11.4 µM].

In the case of `CC(=O)/C=C/c1ccc2ccccc2n1`, the “activity, negative = inhibition” value was -7.35%.

As to `C[C@H](N)C1CCC(C(=O)Nc2ccncc2)CC1` (stereo partly specified), the “activity, negative = inhibition” value was -14.4%.

Turning to `O=C(CN(Cc1ccccc1)S(=O)(=O)c1ccc2c(c1)OCCO2)N/N=C/c1ccc(F)cc1`, the concentration at half-maximal activity (AC50) was 14.1 µM (active).

Take `CCOc1ccc(-n2c(C)nc3cc(C(=O)NCc4ccco4)ccc32)cc1`: the AC50 was 17.8 µM (active).

Turning to `COC(=O)N1CCC2(CC1)CCN(c1ccncc1)CC2`, the “activity, negative = inhibition” value was 14.6%.

With `CCCNC(=O)OC[C@@H]1O[C@H](CCO/N=C(\C)CCN2CCCc3nc(C)c(C)cc32)C=C[C@@H]1Oc1ccc(OC)cc1`, the activity, negative = inhibition is -26.6% [at 11.4 µM].

As to `OC[C@H]1NC[C@@H](O)[C@@H](O)[C@H]1O`, the “activity, negative = inhibition” value was -27%.

In the case of `COc1cccc(N2C(=O)C(CC(=O)Nc3ccccc3)N(C3CCCCC3)C2=O)c1` (stereo unspecified), the AC50 is 8.91 µM (active).

Turning to `O=C(c1c[nH]c(=O)n(-c2ccccc2)c1=O)N1CCc2ccccc21`, the “activity, negative = inhibition” value was -29.8%.

As for `Cc1cc(NC(=O)C2CCCC2)n(-c2nc3ccccc3[nH]2)n1`, the AC50 is 3.98 µM (active).

`COc1cc2nc(N3CCN(C(=O)[C@@H]4CCCO4)CC3)nc(N)c2cc1OC`: the activity, negative = inhibition was 8.56% [at 25.6 µM].

Consider `Cn1c(=O)c(-c2cc(F)cc(F)c2)nc2cnc(N3CCOCC3)nc21`, for which the “activity, negative = inhibition” value is 10.6%.

For the compound `COc1ccc(C(=O)n2c(SC)nc3cc4c(cc32)OCCO4)cc1`, the AC50 is 1.41 µM (active).

Regarding `CCOC(=O)N/N=C1/C[C@@H](O)[C@@H](O)[C@@H]2[C@@H]3C(=O)N(C4CCCCC4)C(=O)[C@H]3CC[C@@H]12`, the activity, negative = inhibition was -16.3% [at 11.4 µM].

For `FC(F)(F)c1ccccc1-c1nc(NC2CC2)c2ccccc2n1`, the activity, negative = inhibition is 12.1% [at 2.29 µM].

On to `CCOC(=O)C1=C(O)C(=O)N(Cc2ccccc2)C1`, for which the AC50 (as a rule, the concentration at which the activity in the assay is half-maximal) was 3.98 µM (active).

Take `Cc1cc(C)cc(-n2nnnc2-c2cn(C)nc2C(F)(F)F)c1`: the “activity, negative = inhibition” value is -29.6%.

In the case of `Cc1cc(NC(=O)CSc2nc3ccsc3c(=O)n2Cc2ccccn2)n[nH]1`, the concentration at half-maximal activity (AC50) is 28.2 µM (active).

Consider `CCCCN(C(=S)Nc1ccccc1)C1CCS(=O)(=O)C1` (stereo unspecified), for which the “activity, negative = inhibition” value was -5.84%.

Consider `Cc1nn(Cc2ccc(Cl)cc2)c(C)c1NC(=O)CSc1nc2c(c(C(F)(F)F)n1)CCc1ccccc1-2`, for which the concentration at half-maximal activity (AC50) is 1.41 µM (active).

On to `CC(=O)Oc1cc(C(F)(F)F)ccc1C(=O)O`, for which the activity, negative = inhibition is 5.83% [at 25.6 µM].

For `CC[C@@H](CS(=O)(=O)O)[N+](=O)[O-]`, the activity, negative = inhibition is 5.26% [at 11.4 µM].

Regarding `O=C(c1cccc(F)c1)N1CCC2(CCCN(C(c3ccccc3)c3ccccc3)C2)CC1`, the concentration at half-maximal activity (AC50) is 3.16 µM (active).

In the case of `COCc1cc(=O)[nH]c2cc(NC(=O)C(F)(F)F)c(C)cc12`, the “activity, negative = inhibition” value is 10.5%.

On to `C/C(CCC(=O)OC[C@@H]1O[C@H](C#Cc2ccccc2)C=C[C@@H]1Oc1ccc(C)cc1)=N/OC[C@@H](O)[C@H]1O[C@H]2OC(C)(C)O[C@H]2[C@@H]1O`, for which the activity, negative = inhibition was -25.1% [at 11.4 µM].
